The panel holds about 83,000 compounds, 20% with a hit somewhere; the sample as a whole holds those more often.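 Values shown are percent growth following 48 h exposure of cells in 96-well plates to a single concentration of compound; below 10 was considered active.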 The source made the active and inactive calls.
What was measured:
Experiment in all cases: NCI-60 one-dose screen, 48 h (100 = growth as untreated, 0 = no growth, -100 = all killed)
Details in all cases: 10 µM unless noted
[1] = tested on: UO-31 renal
[2] = tested on: TK-10 renal
[3] = tested on: ACHN renal
[4] = tested on: CAKI-1 renal
[5] = tested on: A498 renal
[6] = tested on: CCRF-CEM leukemia
[7] = tested on: MOLT-4 leukemia
[8] = tested on: SR leukemia
[9] = tested on: RPMI-8226 leukemia
[10] = tested on: OVCAR-8 ovarian
[11] = tested on: OVCAR-5 ovarian
[12] = tested on: OVCAR-4 ovarian
[13] = tested on: SK-OV-3 ovarian
[14] = tested on: IGROV1 ovarian
[15] = tested on: OVCAR-3 ovarian
[16] = tested on: HS 578T breast
[17] = tested on: NCI/ADR-RES ovarian
[18] = tested on: SK-MEL-2 melanoma
[19] = tested on: SN12C renal

Measured: growth

Cc1nnc2nc(N)[nH]n2c1=O
inactive: [1] 84.7% | [2] 89.8% | [3] 109% | [4] 111% | [5] 118% | [6] 109% | [7] 74.7% | [8] 78.9% | [9] 106% | [10] 98.8% | [11] 117% | [12] 99.4% | [13] 112% | [14] 103% | [15] 104% | [16] 112% | [17] 99.7%

COc1ccc(-c2cc(/C=C/C(=O)c3ccc(N)cc3)[nH]n2)cc1
inactive: [18] 22.4% | [19] 18.4% | [1] 39.6% | [2] 41.8% | [4] 38.7% | [11] 54.5% | [12] 33.1% | [14] 32.8% | [17] 17.5%
active: [5] -16.8% | [8] -20.2% | [9] -29.9% | [15] -34.1%

CC(C)(C)CC(C)(C)c1ccc(OCCOCC[N+](C)(C)CC(=O)[O-])cc1
inactive: [18] 117% | [1] 98.5% | [2] 109% | [3] 111% | [5] 104% | [7] 94.2% | [8] 94.8% | [10] 105% | [11] 102% | [13] 109% | [14] 100% | [15] 113% | [16] 114% | [17] 111%

Cc1ccc(-c2ccc(Nc3ccccc3)nn2)cc1S(N)(=O)=O
inactive: [19] 90.1% | [1] 107% | [2] 142% | [3] 91.6% | [4] 80.9% | [5] 89.2% | [7] 62.2% | [8] 23.6% | [9] 86.1% | [11] 101% | [12] 94.7% | [13] 100% | [14] 97.3% | [15] 94.6%

CC(C)(C)c1[nH]nc2c1C(c1cc3ccccc3[nH]c1=O)Nc1cc(C(=O)OCc3ccccc3)ccc1N2 (stereo unspecified)
inactive: [18] 67% | [19] 61.2% | [1] 47.2% | [2] 47.6% | [5] 65% | [6] 37.9% | [7] 18% | [8] 38.9% | [9] 53.6% | [10] 64.9% | [12] 54.3% | [13] 83% | [15] 49.2% | [16] 66.6% | [17] 86.8%

c1ccc2[nH]c(-c3cc(-c4ccc5c(c4)OCO5)n[nH]3)nc2c1
inactive: [18] 41% | [1] 66.7% | [2] 86% | [3] 45.6% | [4] 55.1% | [5] 71.8% | [8] 28% | [11] 86.4% | [12] 60.5% | [13] 76.9% | [14] 56.6% | [15] 40.8% | [17] 59.6%
active: [9] 7.45%

COc1ccc(C(=O)/C=C/c2cc(-c3cc(OC)c(OC)c(OC)c3)n[nH]2)cc1OC
active: [19] 5.5% | [1] -84.8% | [3] -86.2% | [4] -67% | [5] 4.21% | [6] -18.6% | [7] -1.18% | [8] -15.6% | [9] -36% | [10] -4.15% | [14] -5.47% | [15] -55.3%
inactive: [18] 22.6% | [11] 32.9% | [12] 13.3% | [13] 51.6% | [16] 57.1% | [17] 15%

C[N+](C)(CCCCCC[N+](C)(C)C1c2ccccc2-c2ccccc21)C1c2ccccc2-c2ccccc21
inactive: [18] 95.8% | [19] 108% | [1] 89% | [2] 112% | [6] 106% | [7] 90.1% | [8] 98.3% | [9] 101% | [10] 104% | [11] 108% | [12] 111% | [13] 111% | [15] 104% | [16] 98.2% | [17] 115%

[B-][N+](CC)(CC)c1ccccc1
inactive: [18] 113% | [19] 108% | [2] 110% | [3] 95.1% | [5] 108% | [7] 95.2% | [8] 74.7% | [9] 108% | [10] 112% | [11] 86.9% | [12] 103% | [13] 109% | [14] 112% | [15] 112% | [16] 120% | [17] 110%
active: [6] -12.5%

CCc1ccc(-c2ccc(Nc3ccccc3)nn2)cc1S(N)(=O)=O
inactive: [18] 78.9% | [19] 88.6% | [1] 101% | [2] 116% | [3] 77% | [5] 72.2% | [9] 27.8% | [11] 93% | [12] 87.1% | [13] 96.8% | [14] 106% | [15] 63.8% | [16] 84.1% | [17] 85.6%
active: [8] 9.58%

Cc1cc(Nc2ccc(F)cc2)nc(N2CCN(c3ccnc4cc(Cl)ccc34)CC2)n1
inactive: [19] 30.2% | [6] 15.5% | [9] 12.5% | [10] 31.9% | [15] 24.1% | [16] 39.3% | [17] 13.5%
active: [18] 4.35% | [1] 3.92% | [2] 8.31% | [3] 2.61% | [5] -1.6% | [7] 6.8% | [8] 2.7% | [11] 8.2%

Cc1cc(Cl)c2c(N(C)C)cccc2n1
inactive: [19] 102% | [1] 91.1% | [2] 125% | [4] 99.9% | [5] 92.1% | [6] 89.8% | [7] 97.6% | [8] 75% | [9] 104% | [10] 94.5% | [11] 119% | [12] 108% | [13] 92.4% | [15] 100% | [16] 136% | [17] 106%

Cc1nn2c(-c3nc4cc(Cl)c(Cl)cc4[nH]3)c(-c3ccc(F)cc3)nc2s1
active: [2] -33.1% | [3] 9.13% | [10] 8.25% | [12] -60% | [13] -73.1% | [15] -13.2% | [16] 1.04%
inactive: [18] 57.9% | [19] 34% | [4] 13% | [5] 29.8% | [6] 66.5% | [7] 76.3% | [8] 41.1% | [9] 20.6% | [11] 23.8% | [14] 21.2% | [17] 21.4%

NS(=O)(=O)c1ccc(CCNC(=O)/C=C/c2ccc(Cl)cc2)cc1
inactive: [18] 106% | [19] 92.9% | [2] 121% | [3] 102% | [5] 89% | [6] 91.1% | [7] 74.6% | [8] 75.6% | [9] 98.3% | [10] 95.1% | [11] 98.5% | [12] 87.1% | [13] 105% | [14] 91.7% | [15] 105% | [16] 98.2% | [17] 103%

Nc1c(C(=O)Nc2cccc(Br)c2)sc2nc3c(cc12)C(=O)CCC3
inactive: [18] 30.8% | [1] 56.9% | [2] 69% | [3] 58.8% | [4] 64% | [8] 13.7% | [9] 38.3% | [11] 59.3% | [12] 77.2% | [14] 44% | [17] 26.9%
active: [5] -3.99% | [13] 5.74% | [15] 5.48%

C/C(=N/NC(N)=S)C(=O)O
inactive: [18] 118% | [19] 80.6% | [2] 119% | [3] 91.7% | [5] 110% | [7] 27.7% | [8] 90% | [9] 75.2% | [10] 71.2% | [11] 91.1% | [12] 85.5% | [13] 107% | [15] 77% | [17] 65.3%

Source: PubChem BioAssay (NCI)
